Records with an inconclusive call do not appear. Entries that show only a call come without a potency. Active and inactive are the calls of the source. Calls follow the shape of the dose curve; as a rule, active = well fitted inhibition curve with a large enough effect; inconclusive = small, poorly fitted or top-dose-only effect; inactive = flat fitted curve, though single readings scatter. Numbered stars: 1 amine (or outer) side, 2 acyl side, 3 side chain; on linkers, the order of the positions; unused ones are H or OH. Bridge positions count the residues as written; N and C are the ends. Square brackets hold non-standard residues; d marks the D form. Peptide text beside a SMILES is read from it. * marks the point of attachment. ξ: configuration not given here. ΔAla(Z-3-ureido) = NC(=O)N/C=C(\N)C(=O)O; ξDab(CH2SO3H) = NC(CCNCS(=O)(=O)O)C(=O)O; X2 = NC1=NC(O)CC(C(N[*:1])C(=O)[*:2])N1; X1 = NC1=NCCC(C(N[*:1])C(=O)[*:2])N1; Heptanoyl(6-Me) = CC(C)CCCCC(=O)*; ξβ3hOrn = NCCCC(N)CC(=O)*; Orn = NCCC[CH](N)C(=O)O; Dab = NCC[CH](N)C(=O)O; Dap = NC[CH](N)C(=O)O
These molecules were tested on DFO2036 (assay: qHTS profiling for inhibitors of Plasmodium falciparum proliferation (AID 504749; also: nearly all actives have a fitted effect of over 60% in size)). Details: P. falciparum in erythrocytes, SYBR Green DNA, 72 h; series mostly up to 28.7 µM.
Source text: NIH National Institute of Allergy and Infectious Diseases [NIAID] NIH Chemical Genomics Center [NCGC] MLPCN Grant: None Assay Provider: Xinzhuan Su, NIAID NCGC Assay Overview: Plasmodium falciparum is a virulent malarial parasite that kills 1-2 million people worldwide each year. Transmitted by mosquitoes, the sporozoite form of the parasite enters the blood stream to infect hepatocytes, where they become merozoites that infect red blood cells (erythrocytes). Within erythrocytes, merozoites begin a […] cycle of growth and division, after which the parasite is released to infect new red blood cells. Gametocytes, which form within erythrocytes as well, circulate in the bloodstream and are ingested by the mosquito, thereby completing the life cycle. To profile malarial isolates for differential chemical responses and to identify inhibitors of malarial growth, an assay that measures P. falciparum growth and replication within erythrocytes was employed. This assay uses a DNA binding fluorescent dye (SYBR Green) to detect parasite DNA following cell lysis. Because mature erythrocytes lack DNA, only Plasmodium-derived DNA is detected.
NCGC Assay Protocol Summary: The SYBR Green viability assay was adapted from a method described previously (Plouffe et al., 2008). For screening 3 ul culture medium was dispensed into 1536 well black clear bottom plates (Aurora Biotechnologies) using a Multidrop Combi (Thermo Fisher Scientific Inc.), 23 nL compounds in DMSO were added by a pin tool (Kalypsys), and 5 ul of erythrocytes infected with P. falciparum (0.3% parasitemia, 2.5% hematocrit final concentration) were added. The plates were incubated at 37 C in a humidified incubator in 5% CO2 for 72 h, and 2 ul lysis buffer (20 mM Tris HCl, 10 mM EDTA, 0.16% saponin, 1.6% triton X, 10X SYBR Green I supplied as 10,000X […] by Invitrogen) was added to each well. The plates were mixed for 25 sec with gentle shaking and incubated overnight at room temperature in the dark. The following morning, fluorescence intensity at 485(14) nm excitation and 535(25) nm emission wavelengths was measured on an EnVision (Perkin Elmer) plate reader. Plate reads were normalized relative to the control inhibitor (0.29 uM artemisinin) and vehicle (DMSO) wells present on each plate and then corrected by an algorithm using vehicle-only control plates at the beginning and end of the compound plate stack.
In the case of `CC(C)CC1NC(=O)C(CCCN)NC(=O)C(C(C)C)NC(=O)C2CCCN2C(=O)C(Cc2ccccc2)NC(=O)C(CC(C)C)NC(=O)C(CCCN)NC(=O)C(C(C)C)NC(=O)C2CCCN2C(=O)C(Cc2ccccc2)NC1=O` (stereo not drawn) (cyclo(FPV[Orn]LFPV[Orn]L); configuration not given here), the Potency is reported as 2.8 nM (active).
In the case of `CC(C)C(NC(=O)C(CC(=O)O)NC(=O)C(CCCCN)NC(=O)C(N)CCCN=C(N)N)C(=O)NC(Cc1ccc(O)cc1)C(=O)O` (stereo not drawn) (H-RKDVY-OH; configuration not given here), the Potency is reported as “inactive”.
`CCOC(=O)C(CS)NCCN[C@@H](CS)C(=O)OCC` (stereo partly drawn) was tested, and the Potency was “inactive”.
`CCC(Oc1ccccc1)C(=O)NC1C(=O)N2C1SC(C)(C)C2C(=O)O` (stereo not drawn) was tested, and the Potency was “inactive”.
In the case of `Cn1cc(O)nc1NC(=O)Nc1cccc(Cl)c1`, the Potency is reported as “inactive”.
For `CC(C)CC(NC(=O)C(COC(C)(C)C)NC(=O)C(Cc1ccc(O)cc1)NC(=O)C(CO)NC(=O)C(Cc1c[nH]c2ccccc12)NC(=O)C(Cc1cnc[nH]1)NC(=O)C1CCC(=O)N1)C(=O)NC(CCCN=C(N)N)C(=O)N1CCCC1C(=O)NNC(N)=O` (stereo not drawn), the Potency was “inactive”.
In the case of `NCCCC(N)CC(=O)NC1CNC(=O)C(C2CC(O)N=C(N)N2)NC(=O)/C(=C/NC(N)=O)NC(=O)C(CO)NC(=O)C(CO)NC1=O` (stereo not drawn) (ξβ3hOrn-[Dap]SS[ΔAla(Z-3-ureido)][X2]; lactam 1-C; configuration not given here), the Potency is reported as “inactive”.
`C=CC1=C(C(=O)O)N2C(=O)[C@@H](NC(=O)C(N=O)c3csc(N)n3)[C@H]2SC1` (stereo partly drawn) was tested, and the Potency was “inactive”.
With `CCC(C)C1NC(=O)C(CCNCS(=O)(=O)O)NC(=O)C(NC(=O)C(CCNCS(=O)(=O)O)NC(=O)C(NC(=O)C(CCNCS(=O)(=O)O)NC(=O)CCCCC(C)C)C(C)O)CCNC(=O)C(C(C)O)NC(=O)C(CCNCS(=O)(=O)O)NC(=O)C(CCNCS(=O)(=O)O)NC(=O)C(C(C)CC)NC1=O` (stereo not drawn) ({Heptanoyl(6-Me)}-[ξDab(CH2SO3H)]T[ξDab(CH2SO3H)][Dab][ξDab(CH2SO3H)]II[ξDab(CH2SO3H)][ξDab(CH2SO3H)]T; lactam 4-C; configuration not given here) the Potency was “inactive”.
For `CC1(C)C(/C=C/C=C/C=C/C=C2\N(CCCCS(=O)(=O)O)c3ccc4ccccc4c3C2(C)C)=[N+](CCCCS(=O)(=O)[O-])c2ccc3ccccc3c21`, the Potency was “inactive”.
`CC(C)C[C@H](NC(=O)[C@@H](Cc1c[nH]c2ccccc12)NC(=O)[C@@H](Cc1ccc(O)cc1)NC(=O)[C@@H](CO)NC(=O)[C@@H](Cc1c[nH]c2ccccc12)NC(=O)C(Cc1cnc[nH]1)NC(=O)C1CCC(=O)N1)C(=O)N[C@@H](CCCN=C(N)N)C(=O)N1CCC[C@@H]1C(=O)NCC(N)=O` (stereo partly drawn) was tested, and the Potency was “inactive”.
`O=C(O)c1ccccc1-c1c2cc(Br)c(=O)c(Br)c-2oc2c(Br)c(O)c(Br)cc12` was tested, and the Potency was “inactive”.
With `CCC(C)C1NC(=O)C(Cc2ccc(O)cc2)NC(=O)C(N)CSSCC(C(=O)N2CCCC2C(=O)NC(CC(C)C)C(=O)NCC(N)=O)NC(=O)C(CC(N)=O)NC(=O)C(CCC(N)=O)NC1=O` (stereo not drawn) the Potency was “inactive”.
`CNCC(=O)NC(CCCN=C(N)N)C(=O)NC(C(=O)NC(Cc1ccc(O)cc1)C(=O)NC(C(=O)NC(Cc1cnc[nH]1)C(=O)N1CCCC1C(=O)NC(C)C(=O)O)C(C)C)C(C)C` (stereo not drawn) was tested, and the Potency was “inactive”.
For `NC(=O)CCC1NC(=O)C(Cc2ccccc2)NC(=O)C(Cc2ccc(O)cc2)NC(=O)CCSSCC(C(=O)N2CCCC2C(=O)NC(CCCN=C(N)N)C(=O)NCC(N)=O)NC(=O)C(CC(N)=O)NC1=O` (stereo not drawn), the Potency was “inactive”.
In the case of `O=C1/C(=C\c2cccs2)CCC/C1=C/c1cccs1`, the Potency is reported as “inactive”.
For `CC(=O)OCC1=C(C(=O)O)N2C(=O)C(NC(=O)Cc3ccccc3)C2SC1` (stereo not drawn), the Potency was “inactive”.
In the case of `CCC1NC(=O)C(NC(=O)c2ncccc2O)C(C)OC(=O)C(c2ccccc2)NC(=O)C2CC(=O)CCN2C(=O)C(Cc2ccccc2)N(C)C(=O)C2CCCN2C1=O` (stereo not drawn), the Potency is reported as “inactive”.
`CC(=O)OCC(=O)[C@@]1(O)CCC2C3CCC4=CC(=O)CC[C@]4(C)C3=CC[C@@]21C` (stereo partly drawn) was tested, and the Potency was “inactive”.
`CC(N)C(=O)NCC(=O)NC1CSSCC(C(=O)O)NC(=O)C(CO)NC(=O)C(C(C)O)NC(=O)C(Cc2ccccc2)NC(=O)C(C(C)O)NC(=O)C(CCCCN)NC(=O)C(Cc2c[nH]c3ccccc23)NC(=O)C(Cc2ccccc2)NC(=O)C(Cc2ccccc2)NC(=O)C(CC(N)=O)NC(=O)C(CCCCN)NC1=O` (stereo not drawn) was tested, and the Potency was “inactive”.
`O=C(OCC1OC(OC(=O)c2cc(O)c(O)c(OC(=O)c3cc(O)c(O)c(O)c3)c2)[C@@H](OC(=O)c2cc(O)c(O)c(OC(=O)c3cc(O)c(O)c(O)c3)c2)C(OC(=O)c2cc(O)c(O)c(OC(=O)c3cc(O)c(O)c(O)c3)c2)C1OC(=O)c1cc(O)c(O)c(OC(=O)c2cc(O)c(O)c(O)c2)c1)c1cc(O)c(O)c(OC(=O)c2cc(O)c(O)c(O)c2)c1` (stereo partly drawn) was tested, and the Potency was 2240 nM (active).
With `NCCCC(N)CC(=O)NCC1NC(=O)C(CO)NC(=O)C(N)CNC(=O)C(C2CCN=C(N)N2)NC(=O)/C(=C/NC(N)=O)NC1=O` (stereo not drawn) (H-[Dap]S[Dap](ξβ3hOrn)[ΔAla(Z-3-ureido)][X1]; lactam 1-C; configuration not given here) the Potency was “inactive”.
With `COc1ccc(-c2nc3ccc(C4=C(C)CC(=O)NN4)cc3[nH]2)cc1` the Potency was “inactive”.

From PubChem BioAssay (NCATS)
Potency is read from the fitted curve at half-maximal effect.
